Measured values: PubChem BioAssay (EPA / NIEHS)
Results filed as inconclusive are left out. The source holds several records for some structures; these can differ, active in one and inactive in another. Calls of active or inactive are those of the source. The calls were made as follows, unless noted: active = hit-call score of the fitted dose curve at least 0.9, where 1 is the maximum; inconclusive = response in the unintended direction; inactive = score below 0.9.

Key:
[1] = target: human Peroxisome Proliferator-activated Receptor delta (PPARd), PPARD (gene 5467) (UniProt Q03181); assay: ATG_PPARd_TRANS: Attagene TRANS-FACTORIAL HepG2 Assay for human Peroxisome Proliferator-activated Receptor delta (PPARd) (AID 2283002)
How it was run: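 HepG2 cells transiently transfected with multiplexed GAL4-UAS reporter units and exogenous chimeric NR-Gal4 proteins; 24 h compound exposure. Reporter mRNA measured by RT-PCR, 6-FAM labelling, HpaI digestion and capillary electrophoresis; gain of signal versus DMSO.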

[2] = target: Peroxisome proliferator-activated receptor gamma (Homo sapiens) (UniProt P37231); assay: ATG_PPARg_TRANS: Attagene TRANS-FACTORIAL HepG2 Assay for human Peroxisome Proliferator-activated Receptor-gamma (PPARg) (AID 2283007)
How it was run: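 Gain-of-signal endpoint relative to DMSO, derived from reporter mRNA levels quantified by RT-PCR and capillary electrophoresis. Cells were HepG2 transiently expressing a chimeric NR-Gal4 construct with GAL4-UAS reporters, exposed to chemicals for 24 h.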

[3] = target: Nuclear receptor subfamily 1 group I member 2 (Homo sapiens) (UniProt O75469); assay: ATG_PXR_TRANS: Attagene TRANS-FACTORIAL HepG2 Assay for human Pregnane X Receptor (PXR) (AID 2283008)
How it was run: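 Transactivation by exogenous PXR–GAL4 fusion measured as reporter transcript induction after 24 h compound treatment of transfected human HepG2 cells. Read-out via RT-PCR and capillary electrophoresis of labelled fragments, fitted upward relative to DMSO.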

[4] = target: human RAR-related Orphan Receptor beta (RORb), RORB (gene 6096) (UniProt Q92753); assay: ATG_RORb_TRANS: Attagene TRANS-FACTORIAL HepG2 Assay for human RAR-related Orphan Receptor beta (RORb) (AID 2283010)
How it was run: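 Multiplexed transcription-factor reporter assay: HepG2 cells transiently carrying NR-Gal4/GAL4-UAS constructs, 24 h treatment, mRNA quantified by RT-PCR plus capillary electrophoresis fluorescence; activity scored as induction over DMSO.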

[5] = target: human Thyroid Receptor alpha (THRa1), THRA (gene 7067) (UniProt P10827); assay: ATG_THRa1_TRANS: Attagene TRANS-FACTORIAL HepG2 Assay for human Thyroid Receptor alpha (THRa1) (AID 2283014)
How it was run: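 Transient HepG2 transfection, NR-Gal4 chimera driving GAL4-UAS reporters; 24 h compound exposure; total RNA, oligo(dT) RT, PCR, fluorescent primer extension, capillary electrophoresis. Upward direction vs DMSO control.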

[6] = target: human RAR-related Orphan Receptor gamma (RORg), RORC (gene 6097) (UniProt P51449); assay: ATG_RORg_TRANS: Attagene TRANS-FACTORIAL HepG2 Assay for human RAR-related Orphan Receptor gamma (RORg) (AID 2283011)
How it was run: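 Transient MRTU transfection of HepG2 (TRANS format, exogenous NR-Gal4 chimera). 24 h dosing. Total RNA → oligo(dT) RT → PCR → 6-FAM labelling → HpaI cut → CE. Gain vs DMSO.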

[7] = target: Retinoic acid receptor RXR-alpha (Homo sapiens) (UniProt P19793); assay: ATG_RXRa_TRANS: Attagene TRANS-FACTORIAL HepG2 Assay for human Retinoid X Receptor alpha (RXRa) (AID 2283012)
How it was run: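 Chimeric NR-GAL4 trans-activation in HepG2, 24 h treatment; reporter transcripts quantified by fluorescence on capillary electrophoresis, analysed for upward change from DMSO.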

[8] = target: human Retinoid X Receptor beta (RXRb), RXRB (gene 6257) (UniProt P28702); assay: ATG_RXRb_TRANS: Attagene TRANS-FACTORIAL HepG2 Assay for human Retinoid X Receptor beta (RXRb) (AID 2283013)
How it was run: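 After a 24 h incubation with test chemical, transfected HepG2 cells carrying NR-Gal4 fusions and GAL4-UAS reporter transcription units yield RNA whose reporter cDNA is FAM-labelled, HpaI-cut and sized by capillary electrophoresis; increases over DMSO are scored.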

[9] = read-out: Intercellular Adhesion Molecule 1 (ICAM1), ICAM1 (gene 3383); assay: BSK_3C_ICAM1: BioMAP Diversity Plus: 3C Assay for Intercellular Adhesion Molecule 1 (ICAM1) Biomarker Activity (AID 2283003; active = hit-call score of the fitted dose curve at least 0.9, where 1 is the maximum; inactive = score below 0.9); settings: primary human endothelial cells (HUVEC); actives raise or lower the signal
How it was run: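 Using DMSO as baseline, bidirectional curve fitting was applied to ICAM-1 ELISA signals from HUVEC in the 3C system, measured 24 h after compound addition.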

[10] = BSK_3C_Proliferation: Cell Proliferation Assessment in the BioMAP Diversity Plus: 3C Assay (AID 2283006; active = hit-call score of the fitted dose curve at least 0.9, where 1 is the maximum; inactive = score below 0.9;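 as to AC50: potency may reflect either rise or fall in cell number versus DMSO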); settings: primary human endothelial cells (HUVEC)
How it was run: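 Measured here: sulforhodamine B (0.1%) staining of TCA-fixed sub-confluent umbilical vein endothelial cultures 48 h post-dosing, absorbance 560 nm. DMSO served as negative control and baseline; both signal gain and loss were modelled.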

[11] = read-out: E-selectin (Homo sapiens) (UniProt P16581); assay: BSK_3C_Eselectin: BioMAP Diversity Plus: 3C Assay for Eselectin Biomarker Activity (AID 2283015; active = hit-call score of the fitted dose curve at least 0.9, where 1 is the maximum; inactive = score below 0.9;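 also: cell surface E-selectin protein quantified by ELISA 24 h after dosing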); settings: primary human endothelial cells (HUVEC); actives raise or lower the signal
How it was run: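 HUVEC, 3C stimulation; compound exposure 24 h; E-selectin by ELISA; gain- or loss-of-signal fitted bidirectionally vs DMSO baseline.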

[12] = read-out: Interleukin-1 alpha (IL1a), IL1A (gene 3552); assay: BSK_BE3C_IL1a: BioMAP Diversity Plus: BE3C Assay for Interleukin-1 alpha (IL1a) Biomarker Activity (AID 2283016; active = hit-call score of the fitted dose curve at least 0.9, where 1 is the maximum; inactive = score below 0.9); settings: primary human bronchial epithelial cells; actives raise or lower the signal
How it was run: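 Measured in human lung primary bronchial epithelial cells: IL-1a by ELISA at 24 h after dosing, with bidirectional fitting against DMSO.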

[13] = read-out: Monocyte Chemoattractant Protein-1 (MCP1), CCL2 (gene 6347); assay: BSK_3C_MCP1: BioMAP Diversity Plus: 3C Assay for Monocyte Chemoattractant Protein-1 (MCP1) Biomarker Activity (AID 2283017; active = hit-call score of the fitted dose curve at least 0.9, where 1 is the maximum; inactive = score below 0.9); settings: primary human endothelial cells (HUVEC); actives raise or lower the signal
How it was run: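 HUVEC, 3C system; 24 h chemical exposure; MCP-1 by ELISA; bidirectional curve fit vs DMSO baseline.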

[14] = read-out: Monocyte Chemoattractant Protein-1 (MCP1), CCL2 (gene 6347); assay: BSK_4H_MCP1: BioMAP Diversity Plus: 4H Assay for Monocyte Chemoattractant Protein-1 (MCP1) Biomarker Activity (AID 2283018; active = hit-call score of the fitted dose curve at least 0.9, where 1 is the maximum; inactive = score below 0.9); settings: primary human endothelial cells (HUVEC); actives raise or lower the signal
How it was run: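 Primary human umbilical vein endothelium is exposed to chemical for 24 h before MCP-1 is assayed by ELISA. Concentration-response fitted bidirectionally relative to DMSO.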

[15] = read-out: Human Leukocyte Antigen - DR isotype (HLADR), HLA-DRA (gene 3122); assay: BSK_3C_HLADR: BioMAP Diversity Plus: 3C Assay for Human Leukocyte Antigen - DR isotype (HLADR) Biomarker Activity (AID 2283019; active = hit-call score of the fitted dose curve at least 0.9, where 1 is the maximum; inactive = score below 0.9); settings: primary human endothelial cells (HUVEC); actives raise or lower the signal
How it was run: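 HUVEC, 3C stimulation, 24 h post-dose; HLA-DR by ELISA; bidirectional curve fit vs DMSO baseline; gain or loss of signal scored.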

[16] = read-out: Interleukin-8 (IL8), CXCL8 (gene 3576); assay: BSK_3C_IL8: BioMAP Diversity Plus: 3C Assay for Interleukin-8 (IL8) Biomarker Activity (AID 2283020; active = hit-call score of the fitted dose curve at least 0.9, where 1 is the maximum; inactive = score below 0.9); settings: primary human endothelial cells (HUVEC); actives raise or lower the signal
How it was run: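 Using DMSO-treated wells as the baseline, bidirectional curve fitting was applied to ELISA-measured IL-8 from human umbilical vein endothelial cultures sampled 24 h after compound addition.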

[17] = target: human Retinoic Acid Receptor gamma (RARg), RARG (gene 5916) (UniProt P13631); assay: ATG_RARg_TRANS: Attagene TRANS-FACTORIAL HepG2 Assay for human Retinoic Acid Receptor gamma (RARg) (AID 2283009)
How it was run: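 Gain-of-signal relative to DMSO is reported from fluorescent capillary electrophoresis of RT-PCR reporter products. These came from HepG2 cells expressing transfected RARg-GAL4 chimeras with UAS reporters, harvested 24 h after dosing.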

Measured: AC50

human Retinoid X Receptor beta (RXRb), RXRB (gene 6257), sequence (P28702 whole entry, looked up, the tested form may be a part): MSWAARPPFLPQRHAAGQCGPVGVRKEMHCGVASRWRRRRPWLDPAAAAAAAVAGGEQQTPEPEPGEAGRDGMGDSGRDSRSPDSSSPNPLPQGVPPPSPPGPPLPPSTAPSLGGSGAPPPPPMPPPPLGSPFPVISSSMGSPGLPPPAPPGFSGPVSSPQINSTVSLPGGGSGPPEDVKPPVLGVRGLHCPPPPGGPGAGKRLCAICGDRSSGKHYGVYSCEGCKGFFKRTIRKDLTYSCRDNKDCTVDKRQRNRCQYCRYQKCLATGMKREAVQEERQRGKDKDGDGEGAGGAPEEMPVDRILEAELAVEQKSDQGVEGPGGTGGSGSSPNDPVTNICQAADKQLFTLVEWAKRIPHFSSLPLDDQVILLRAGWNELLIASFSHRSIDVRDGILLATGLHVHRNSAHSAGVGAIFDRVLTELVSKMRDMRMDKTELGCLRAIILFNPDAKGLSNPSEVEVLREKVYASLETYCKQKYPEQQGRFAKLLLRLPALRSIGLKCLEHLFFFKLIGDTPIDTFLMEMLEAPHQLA
human RAR-related Orphan Receptor beta (RORb), RORB (gene 6096), sequence (Q92753 whole entry, looked up, the tested form may be a part): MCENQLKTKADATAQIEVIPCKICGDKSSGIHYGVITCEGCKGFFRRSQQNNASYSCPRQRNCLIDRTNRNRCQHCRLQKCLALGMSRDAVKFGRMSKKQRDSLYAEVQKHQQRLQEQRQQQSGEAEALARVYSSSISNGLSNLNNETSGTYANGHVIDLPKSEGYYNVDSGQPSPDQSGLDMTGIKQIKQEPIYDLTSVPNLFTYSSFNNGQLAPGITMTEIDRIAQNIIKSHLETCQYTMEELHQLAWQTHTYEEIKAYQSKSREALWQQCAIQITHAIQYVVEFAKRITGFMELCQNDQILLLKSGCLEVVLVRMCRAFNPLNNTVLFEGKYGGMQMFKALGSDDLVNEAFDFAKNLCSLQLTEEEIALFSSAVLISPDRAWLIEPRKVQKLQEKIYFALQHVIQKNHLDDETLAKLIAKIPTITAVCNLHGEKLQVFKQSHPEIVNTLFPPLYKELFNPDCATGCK
human RAR-related Orphan Receptor gamma (RORg), RORC (gene 6097), sequence (P51449 whole entry, looked up, the tested form may be a part): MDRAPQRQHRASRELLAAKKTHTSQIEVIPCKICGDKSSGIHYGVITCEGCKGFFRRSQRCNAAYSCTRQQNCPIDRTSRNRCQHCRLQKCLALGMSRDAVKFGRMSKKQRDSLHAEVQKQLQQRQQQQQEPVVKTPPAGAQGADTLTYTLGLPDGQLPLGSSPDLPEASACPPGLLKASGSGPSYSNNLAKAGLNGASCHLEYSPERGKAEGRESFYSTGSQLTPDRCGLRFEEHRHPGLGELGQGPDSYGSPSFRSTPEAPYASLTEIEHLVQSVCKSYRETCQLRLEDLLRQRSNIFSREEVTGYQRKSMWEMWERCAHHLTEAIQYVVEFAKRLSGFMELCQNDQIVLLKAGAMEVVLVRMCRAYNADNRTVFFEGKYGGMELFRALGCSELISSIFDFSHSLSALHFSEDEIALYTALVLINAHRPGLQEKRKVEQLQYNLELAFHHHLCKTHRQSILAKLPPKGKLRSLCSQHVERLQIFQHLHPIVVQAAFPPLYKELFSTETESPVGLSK
human Peroxisome Proliferator-activated Receptor delta (PPARd), PPARD (gene 5467), sequence (Q03181 whole entry, looked up, the tested form may be a part): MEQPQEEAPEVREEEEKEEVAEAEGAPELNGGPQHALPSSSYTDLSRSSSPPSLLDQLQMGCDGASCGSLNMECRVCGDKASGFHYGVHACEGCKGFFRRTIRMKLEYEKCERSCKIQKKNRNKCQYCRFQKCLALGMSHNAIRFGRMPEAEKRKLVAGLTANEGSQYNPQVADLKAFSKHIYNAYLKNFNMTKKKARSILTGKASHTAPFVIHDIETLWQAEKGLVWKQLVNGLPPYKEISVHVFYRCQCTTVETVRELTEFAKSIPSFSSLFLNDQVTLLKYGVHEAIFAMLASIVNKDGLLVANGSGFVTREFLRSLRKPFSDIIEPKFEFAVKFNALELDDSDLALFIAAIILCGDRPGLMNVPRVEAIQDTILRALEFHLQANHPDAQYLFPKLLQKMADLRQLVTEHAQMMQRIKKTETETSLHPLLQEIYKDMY
human Thyroid Receptor alpha (THRa1), THRA (gene 7067), sequence (P10827 whole entry, looked up, the tested form may be a part): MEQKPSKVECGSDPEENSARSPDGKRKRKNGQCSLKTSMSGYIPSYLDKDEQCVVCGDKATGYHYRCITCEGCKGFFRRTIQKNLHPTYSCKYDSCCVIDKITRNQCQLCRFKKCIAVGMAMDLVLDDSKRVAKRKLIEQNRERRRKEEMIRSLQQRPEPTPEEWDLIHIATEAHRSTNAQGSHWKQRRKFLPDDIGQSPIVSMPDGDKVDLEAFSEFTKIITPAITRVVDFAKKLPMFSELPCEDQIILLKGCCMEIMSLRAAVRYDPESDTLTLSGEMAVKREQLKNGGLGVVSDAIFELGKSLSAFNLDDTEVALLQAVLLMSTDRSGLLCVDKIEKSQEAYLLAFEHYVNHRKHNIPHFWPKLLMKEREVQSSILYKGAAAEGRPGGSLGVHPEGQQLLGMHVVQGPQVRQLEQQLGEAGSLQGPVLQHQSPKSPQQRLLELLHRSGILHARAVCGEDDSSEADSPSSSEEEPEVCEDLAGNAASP
Peroxisome proliferator-activated receptor gamma (Homo sapiens), sequence (P37231 whole entry, looked up, the tested form may be a part): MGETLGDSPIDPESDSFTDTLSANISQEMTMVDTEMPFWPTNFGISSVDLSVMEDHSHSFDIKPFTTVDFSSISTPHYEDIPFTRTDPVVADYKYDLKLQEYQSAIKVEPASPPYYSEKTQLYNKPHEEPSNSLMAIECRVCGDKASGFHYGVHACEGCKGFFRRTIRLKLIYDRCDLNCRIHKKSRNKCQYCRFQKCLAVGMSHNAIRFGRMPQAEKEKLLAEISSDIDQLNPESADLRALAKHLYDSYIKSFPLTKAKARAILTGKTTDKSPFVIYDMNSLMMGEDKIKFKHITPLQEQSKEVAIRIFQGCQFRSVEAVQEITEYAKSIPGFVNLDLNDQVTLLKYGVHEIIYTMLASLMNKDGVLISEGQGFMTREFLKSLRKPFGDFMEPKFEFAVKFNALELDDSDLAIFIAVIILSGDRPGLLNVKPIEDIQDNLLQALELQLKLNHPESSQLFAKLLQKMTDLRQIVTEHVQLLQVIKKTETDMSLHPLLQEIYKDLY
E-selectin (Homo sapiens), sequence (P16581 whole entry, looked up): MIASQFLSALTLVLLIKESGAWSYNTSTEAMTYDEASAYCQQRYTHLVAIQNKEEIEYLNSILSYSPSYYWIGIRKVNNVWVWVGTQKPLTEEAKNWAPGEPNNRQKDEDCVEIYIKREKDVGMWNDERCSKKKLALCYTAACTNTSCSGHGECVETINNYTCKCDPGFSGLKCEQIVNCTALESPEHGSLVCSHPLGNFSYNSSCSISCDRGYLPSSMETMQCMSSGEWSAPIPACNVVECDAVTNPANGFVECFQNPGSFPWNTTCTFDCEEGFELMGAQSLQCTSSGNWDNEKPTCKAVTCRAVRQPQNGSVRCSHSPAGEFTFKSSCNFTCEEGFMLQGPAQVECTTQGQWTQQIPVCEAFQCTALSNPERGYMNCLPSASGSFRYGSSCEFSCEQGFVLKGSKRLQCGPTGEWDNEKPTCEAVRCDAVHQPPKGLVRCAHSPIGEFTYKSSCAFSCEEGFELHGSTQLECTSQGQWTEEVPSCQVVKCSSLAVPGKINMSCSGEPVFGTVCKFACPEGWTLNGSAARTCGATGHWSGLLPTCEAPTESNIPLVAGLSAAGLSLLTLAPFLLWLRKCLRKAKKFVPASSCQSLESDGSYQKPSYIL
Retinoic acid receptor RXR-alpha (Homo sapiens), sequence (P19793 whole entry, looked up, the tested form may be a part): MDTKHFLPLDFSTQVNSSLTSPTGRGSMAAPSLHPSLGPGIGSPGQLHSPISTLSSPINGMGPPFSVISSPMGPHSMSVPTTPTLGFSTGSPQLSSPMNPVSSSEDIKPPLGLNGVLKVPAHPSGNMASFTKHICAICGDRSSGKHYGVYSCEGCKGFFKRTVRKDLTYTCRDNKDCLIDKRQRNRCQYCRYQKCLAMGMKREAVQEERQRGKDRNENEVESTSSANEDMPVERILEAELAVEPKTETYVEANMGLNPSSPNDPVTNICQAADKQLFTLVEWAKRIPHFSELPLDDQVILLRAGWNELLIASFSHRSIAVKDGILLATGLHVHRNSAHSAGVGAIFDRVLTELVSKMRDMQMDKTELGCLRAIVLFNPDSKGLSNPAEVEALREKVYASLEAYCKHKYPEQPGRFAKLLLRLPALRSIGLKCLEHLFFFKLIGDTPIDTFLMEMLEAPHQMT
Nuclear receptor subfamily 1 group I member 2 (Homo sapiens), sequence (O75469 whole entry, looked up, the tested form may be a part): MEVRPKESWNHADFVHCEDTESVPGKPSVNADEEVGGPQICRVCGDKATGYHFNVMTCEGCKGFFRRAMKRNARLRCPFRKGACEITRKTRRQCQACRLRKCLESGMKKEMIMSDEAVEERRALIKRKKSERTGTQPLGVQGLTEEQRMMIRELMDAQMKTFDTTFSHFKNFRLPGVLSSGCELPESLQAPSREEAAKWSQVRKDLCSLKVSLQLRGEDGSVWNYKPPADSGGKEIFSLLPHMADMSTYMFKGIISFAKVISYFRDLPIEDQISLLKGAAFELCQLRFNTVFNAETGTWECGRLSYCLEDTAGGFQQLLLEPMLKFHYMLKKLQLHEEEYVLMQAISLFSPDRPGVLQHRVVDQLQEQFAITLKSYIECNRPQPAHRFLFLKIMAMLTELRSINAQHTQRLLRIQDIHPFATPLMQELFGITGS
human Retinoic Acid Receptor gamma (RARg), RARG (gene 5916), sequence (P13631 whole entry, looked up, the tested form may be a part): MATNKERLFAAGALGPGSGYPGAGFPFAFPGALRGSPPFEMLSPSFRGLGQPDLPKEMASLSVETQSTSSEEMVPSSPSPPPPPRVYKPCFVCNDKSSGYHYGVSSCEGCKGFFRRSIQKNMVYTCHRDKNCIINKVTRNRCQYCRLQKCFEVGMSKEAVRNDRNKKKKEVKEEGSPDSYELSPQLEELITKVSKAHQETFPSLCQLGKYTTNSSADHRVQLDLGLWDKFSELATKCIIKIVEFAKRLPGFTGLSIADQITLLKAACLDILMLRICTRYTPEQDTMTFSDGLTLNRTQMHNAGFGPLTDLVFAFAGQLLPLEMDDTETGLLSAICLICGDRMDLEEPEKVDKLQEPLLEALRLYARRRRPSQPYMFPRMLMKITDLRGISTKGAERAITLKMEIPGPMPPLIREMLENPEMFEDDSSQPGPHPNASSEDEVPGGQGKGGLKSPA

Nc1cccc(S(=O)(=O)c2cccc(N)c2)c1
inactive: [1] | [2] | [3] | [4] | [5]

CCN(CC)c1ccc(C(=C2C=CC(=[N+](CC)CC)C=C2)c2ccc(S(=O)(=O)O)cc2S(=O)(=O)[O-])cc1
active: [8] 100 µM
inactive: [1] | [2] | [3] | [4] | [6] | [7] | [5]

OC1C(O)C(O)C(O)C(O)C1O (centres undefined)
inactive: [1] | [2] | [3] | [6] | [8] | [5]

CCOc1ccccc1OCC
inactive: [1] | [2] | [3] | [7] | [8] | [5]

C=CCOC(=O)CCC1CCCCC1
active: [10] 31.6 µM
inactive: [9] | [10] | [2] | [3] | [7] | [5] | [11] | [12] | [13] | [14] | [15] | [16]

CCC(O)CO (centres undefined)
inactive: [1] | [3] | [7] | [8]

COc1cccc(OC)c1
inactive: [1] | [2] | [6]

CCCCCCCCCCCCCCCC(=O)OC[C@H](O)[C@H]1OC(=O)C(O)=C1O
inactive: [1] | [2] | [6] | [7] | [8] | [5]

O=[N+]([O-])c1cc(C(F)(F)F)ccc1Cl
not listed: [1] | [4] | [5] | [6] | [7] | [8] | [17]
inactive: all other assays above

CC(C)Oc1ccccc1O
inactive: [9] | [10] | [2] | [11] | [12] | [13] | [14] | [15] | [16]
active: [3] 27.4 µM

CN(C)C(=N)N=C(N)N
inactive: [1] | [3] | [17] | [7] | [5]

C=C(C)[C@@H]1CCC2=CC(=O)C[C@@H](C)[C@]2(C)C1
inactive: [1] | [2] | [7] | [8]

CC(=O)C(C)=O
inactive: [1] | [7]

COC(=O)OC
inactive: [1] | [6] | [7] | [8]

CC1=CC(=O)NS(=O)(=O)O1
inactive: [1] | [6] | [8] | [5]

CCN(CC)c1ccc2c(-c3ccccc3C(=O)O)c3ccc(=[N+](CC)CC)cc-3oc2c1
inactive: [1] | [7]
active: [2] 30.4 µM

BrC1CCC(Br)C(Br)CCC(Br)C(Br)CCC1Br (centres undefined)
inactive: [9] | [2] | [5] | [11] | [12]
active: [10] 4.72 µM | [3] 2.86 µM | [8] 8.67 µM | [13] 4.64 µM | [14] 1.58 µM | [15] 3.33 µM | [16] 4.7 µM

Cc1cc(C2(c3cc(C)c(O)cc3C)OS(=O)(=O)c3ccccc32)c(C)cc1O
active: [3] 32.7 µM
not listed: [1] | [4] | [5] | [6] | [17]
inactive: all other assays above

CCCCC(CC)COC(=O)/C=C\C(=O)OCC(CC)CCCC (centres undefined)
inactive: [9] | [10] | [11] | [12] | [13] | [14] | [15] | [16]
active: [2] 4.7 µM | [3] 4.17 µM

CCCCC(CC)COCCC#N (centres undefined)
active: [10] 20 µM | [8] 51.1 µM | [13] 20 µM | [15] 20 µM
not listed: [1] | [4] | [5] | [7] | [17]
inactive: all other assays above

CC[Si](OC(C)=O)(OC(C)=O)OC(C)=O
active: [3] 7.32 µM
not listed: [1] | [5] | [7] | [8] | [17]
inactive: all other assays above

CC(=O)Nc1ccc(C)cc1C
inactive: [1] | [3] | [4] | [6] | [7] | [5]

FC1(F)C(F)(F)C(F)(F)C2(F)C(F)(C1(F)F)C(F)(F)C(F)(F)C1(F)C(F)(F)C(F)(F)C(F)(F)C(F)(F)C12F (centres undefined)
inactive: [1] | [3]

C[C@]12CC[C@H]3[C@@H](CCC4=CC(=O)CC[C@@]43C)[C@@H]1CC[C@@H]2C(=O)CO
inactive: [1] | [2] | [7]

CC(=O)O[C@]1(C(C)=O)CC[C@H]2[C@@H]3C[C@H](C)C4=CC(=O)CC[C@]4(C)[C@H]3CC[C@@]21C
inactive: [9] | [10] | [11] | [12] | [13] | [14] | [16]
active: [2] 21.9 µM | [7] 2.91 µM | [8] 2.34 µM | [15] 10 µM

CCCC1CCC(=O)O1 (centres undefined)
inactive: [1] | [4] | [7]

Cc1ccc(S)cc1
active: [2] 22.8 µM
inactive: [1] | [7]

CC(C)(C)NC(N)=O
inactive: [1] | [3] | [7] | [8] | [5]
